MmCpn inh = Inhibitors of TCP-1 ring complex (TRiC) of Methanococcus maripaludis (MmCpn): qHTS. Chaperonin Mm-Cpn (Methanococcus maripaludis). purified Mm-Cpn ATPase, ADP Transcreener TR-FRET. Potency, µM (doses to about 76.9 µM), without a hit: at the highest dose activity, negative = inhibition, hits mostly inhibitors. 330,000 compounds, 0.031% hits; also: % is scaled to controls: 0 for no effect and ±100 for the full control effect; nearly all actives have a fitted effect of over 80% in size
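Inhibition of chaperonin ATP hydrolysis is measured as reduced ADP production, detected by competitive TR-FRET in which signal falls with ADP. Final enzyme 25 nM and ATP 10 uM, reacted 30 min at 37°C.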
Abeta yeast res = qHTS for compounds that reverse cellular toxicity of Amyloid beta (A-beta) peptide in yeast: Primary Screen; yeast expressing A-beta42, growth rescue, OD600, 48 h; response scale: 0% DMSO, 100% iron-clioquinol control; Potency, µM (doses to about 46.1 µM), most hits filed as activators; 410,000 compounds, 0.063% hits; also: nearly all actives have a fitted effect of over 55% in size
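Yeast growth medium received pinned compounds, then yeast cells expressing toxic A-beta were added; plates incubated at 30 C for 48 hr. Growth read as absorbance at 600 nm, normalized to DMSO and equimolar FeCl3 plus clioquinol controls.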
TDP43 rescue = qHTS of TDP-43 Inhibitors | Potency, µM (doses to about 46.1 µM), inactives show top-dose growth rescue (activation), actives largely listed as activators | AID 652104, 2013 | 410,000 compounds, 1.8% hits | TDP-43 expressing yeast growth rescue, BacTiter-Glo, 24 h; also: % of control where 0% means no effect; nearly all actives have a fitted effect of over 50% in size
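Galactose-induced TDP-43 yeast, OD600=0.02, compound pinned; 24 hr, 30 deg C; BacTiter-Glo luminescence for growth. Inhibitors of TDP-43 toxicity read as activators.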
FUS suppressor = qHTS for Suppressors of FUS Proteinopathy: Primary screen using FUS-linked yeast assay; Potency, µM (doses to about 76.6 µM), usual class: activators; S. cerevisiae FUS-expressing, growth rescue, OD600, 24 h; 390,000 compounds, 0.24% hits;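 also: plate controls were DMSO vehicle for no effect and reference control for full effect; nearly all actives have a fitted effect of over 55% in size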
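Steps: raffinose overnight preculture; dilution to OD 0.005 in 2% galactose minimal medium; compound addition (concentration series); 24hr at 30C, 99% humidity; absorbance read at 600 nm.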
ClpP mod = qHTS Assay for Activators of ClpP; purified B. subtilis ClpP, FRET peptide cleavage, 20 min; Potency, µM (titrated, usually from 57.5 µM), for inactives: top-dose activity change, negative = active; 340,000 compounds, 1.9% hits; active = well fitted falling curve with a large enough effect; inconclusive = small, poorly fitted or top-dose-only effect; inactive = no such curve, though single readings can be large or run the other way; also: the source files actives as falling curves though it sought activators and does not explain the sign; nearly all actives have a fitted effect of over 65% in size
Target sequence (P80244 whole entry, looked up): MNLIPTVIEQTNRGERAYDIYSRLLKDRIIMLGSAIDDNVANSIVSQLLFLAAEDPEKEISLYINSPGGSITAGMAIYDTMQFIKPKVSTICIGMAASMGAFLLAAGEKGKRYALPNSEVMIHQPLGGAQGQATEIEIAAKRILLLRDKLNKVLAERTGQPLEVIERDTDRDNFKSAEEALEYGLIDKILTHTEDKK
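Buffer: 100 mM Tris/HCl pH8, 100 mM KCl, 0.05% low protease BSA, 2.5% glycerol, 0.01% Tween-20. ClpP 10 microg/mL final; 20 min RT; delta FRET normalized to ADEP and DMSO controls.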
aSyn yeast inh = qHTS of alpha-syn Inhibitors; Yeast expressing alpha-synuclein, growth rescue, BacTiter-Glo, 24 h; 370,000 compounds, 0.14% hits; Potency, µM (titrated, usually from 46.1 µM), without a hit: at the highest dose growth rescue (activation), most hits filed as activators; AID 652106, 2013; also: % of control where 0% means no effect; nearly all actives have a fitted effect of over 65% in size
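Galactose-induced alpha-syn yeast (OD600=0.02, raffinose-pregrown) + pinned cpd, 24 hr, 30 deg C; growth by BacTiter-Glo luminescence. Growth restoration scores as activation.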
An asterisk follows results filed as active; i = inactive; ? = inconclusive; . = no result shown; [ ] = dose if it differs, or a comment. Hits are enriched below; roughly 3.6% of the tested compounds scored in any of these assays. Unless noted, calls follow the shape of the dose curve; as a rule, active = well fitted curve in the direction sought with a large enough effect; inconclusive = small, poorly fitted or top-dose-only effect, or another doubt; inactive = no such curve, though single readings can be large; an effect the other way counts as inactive or inconclusive. Potency is read from the fitted curve at half-maximal effect.

SMILES	MmCpn inh	Abeta yeast res	TDP43 rescue	FUS suppressor	ClpP mod	aSyn yeast inh
C#CC(c1ccccc1)(c1ccccc1)n1ccnc1	.	i	3.5µM*	i	2%	6%
C#CCN(C1CCCC1)S(=O)(=O)C=C	.	.	.	.	-1%	.
COc1ccc(C(C)(O)c2nc(-c3csc4ccccc34)cs2)cc1 (stereo not drawn)	.	?	22µM*	i	1%	27%
O=C(/C=C/c1ccc2c(c1)OCO2)NCCSCc1cccc(Cl)c1	-3%	i	?	.	32µM*	7%
Cc1cc(N2CCCCC2)n2ncc(-c3ccccc3)c2n1	1%	i	21%	i	-29%	-3%
O=C(c1ccccc1)N(C(=O)c1ccccc1)c1ccccc1	.	i	4.5µM*	i	-1%	-10%
COC(=O)c1[nH]c2cccc(OC)c2c1NC(=O)CCN1CCN(c2ccccc2OC)CC1	-1%	i	-12%	i	?	3%
O=C(CCc1nc2cccnc2n1Cc1cccs1)Nc1cccc(C(F)(F)F)c1	.	?	25µM*	i	3%	.
Cc1ccccc1S(=O)(=O)Oc1ccccc1C(=O)Oc1ccccc1	1%	i	14%	.	25µM*	1%
NNc1nnc(-c2ccccc2)c(-c2ccccc2)n1	0%	i	-16%	35µM*	-1%	3%
CC1CCCCN1S(=O)(=O)c1ccc2c(c1)oc(=O)n2CC(=O)Nc1ccc(Cl)cc1 (stereo not drawn)	.	i	8%[9.22 µM]	i	5%	.
Cc1ccc(-c2nc3cnccn3c2Nc2ccccc2)o1	-5%	i	35µM*	i	-1%	20µM*
NS(=O)(=O)c1ccc(NC(=O)CN2CCN(c3ccc(F)cc3)CC2)cc1	.	i	12%	i	-1%	.
O=C(CCc1ccccc1)NC(=S)Nc1ccccc1[N+](=O)[O-]	2%	?	13µM*	i	-2%	7%
COc1ccc(/C=C/c2nccc3ccccc23)cc1OC	.	.	.	.	-10%	1%
O=C(NCCc1nc2ccccc2n1Cc1ccc(Cl)cc1Cl)c1ccco1	.	i	16%	i	0%	.
O=C(NCCc1ccccc1Cl)c1sc2ncccc2c1-n1cccc1	.	i	18µM*	?	-5%	.
CCc1ccc(CSc2nc(-c3ccccc3OC)nc3c2Cc2c(CO)cnc(C)c2O3)cc1	.	i	4%	i	-2%	.
CCc1ccc(NC(=O)CSc2nccn2-c2ccc(F)cc2)cc1	.	?	16µM*	i	-4%	.
CSc1nncc(/C(C)=N\Nc2cccc(C)c2)n1	-2%	i	-12%	i	1%	-2%
COc1ccc(OCCn2cc(C(=O)c3ccco3)c3ccccc32)cc1	.	?	18µM*	i	?	.
CCOC(=O)N1CCN(C(=O)c2cccn3c(=O)c4sccc4nc23)CC1	-10%	i	0%	i	25µM*	4%
CC(=O)c1c(C)nn(-c2ccccc2)c1C	1%	i	8%	i	.	17%
O=C(Nc1cccc(-c2csc(Nc3ccccc3)n2)c1)c1ccccc1	-5%	i	6.3µM*	i	-1%	-22%
COc1cc(F)c(C2=CC(=O)C[C@H](c3ccc(F)cc3)C2)cc1F	0%	i	?	i	0%	9%
SMILES	MmCpn inh	Abeta yeast res	TDP43 rescue	FUS suppressor	ClpP mod	aSyn yeast inh
CC(C)(C)C1CCC(=NNC(=O)c2cc3c(s2)CCCC3)CC1 (stereo not drawn)	1%	i	-2%	.	-2%	-16%
COC(=O)c1c(-c2cccs2)csc1NC(=O)c1ccc(C(C)(C)C)cc1	.	i	-51%	i	4%	.
O=C(CSc1ncc2c(n1)-c1ccccc1N(Cc1ccc(Cl)cc1)S2(=O)=O)c1ccccc1	.	i	10%	i	-10%	.
COc1ccccc1C(=O)NCCn1cc(SCc2ccc(C)cc2)c2ccccc21	.	i	17%	?	-4%	.
Cc1cc(=O)oc2cc(OCC(=O)NCc3ccco3)ccc12	2%	i	13%	i	28µM*	0%
CCCCCc1cc[n+](CC(=O)c2ccccc2)cc1	.	.	.	.	0%	5%
COC(=O)[C@]1(C#N)CC(=O)N(c2ccccc2)[C@@H]1c1ccccc1	.	.	.	i	.	.
CCC1=C(c2ccc(C)cc2)S(=O)(=O)N=C1N1CCC(C(=O)NCCc2cccc(OC)c2)CC1	.	i	19%	i	-1%	.
Cc1ccc(Cn2c(CNC(=O)c3ccc(Cl)c([N+](=O)[O-])c3)nc3cccnc32)cc1	.	i	-6%	i	-16%	.
CCCC/C=C1/[C@@H](C(C)C)N(Cc2ccc3c(c2)OCO3)C2=N[C@H](c3ccccc3)CC(=O)N21	.	.	.	i	.	.
Cc1ccc(CN2CCNC(=O)C2CC(=O)NCc2cc(C)n(C)n2)cc1 (stereo not drawn)	-1%	i	-1%	.	32µM*	0%
O=C1CCCc2c1[nH]c1ccccc21	0%	i	21%	i	-1%	0%
O=c1ccc(-c2ccccc2)nn1Cc1ccccc1F	1%	i	?	i	.	5%
COc1cccc(C(=O)Nc2ccc(-c3nnc(-c4ccco4)o3)cc2)c1	0%	i	0%	i	13%	0%
N#Cc1nc(-c2cccc3ccccc23)oc1NCCN1CCOCC1	-6%	i	-9%	i	6.3µM*	3%
CC(C)(Oc1ccc(Cl)cc1)C(=O)Nc1ccc2oc(-c3ccncc3)nc2c1	-1%	i	4%	i	28µM*	1%
C[C@@H]1CCCCO[C@@H](CN(C)Cc2ccc(Cl)c(Cl)c2)[C@@H](C)CN([C@H](C)CO)C(=O)c2cc(NC(=O)Nc3ccccc3)ccc2O1	.	i	-4%	28µM*	-19%	-2%

Bioassay records from PubChem BioAssay.
